# In PubChem BioAssay (NCATS):
# Values joined by “and” are separate entries in the source; they are usually repeats but may differ in a detail not shown here. Equal values may be shown once. Records with an inconclusive call do not appear. A call without a number means that no potency is given here. Active and inactive are the calls of the source. Calls come from the whole dose curve; as a rule, active = well fitted cell-killing curve with a large enough effect; inconclusive = small, poorly fitted or top-dose-only effect; inactive = no such curve, though single readings can be large or run the other way.
# Test: qHTS of pediatric cancer cell lines to identify multiple opportunities for drug repurposing: Primary screen for SJ-GBM2 cells (AID 1347091)
# Settings: SJ-GBM2 viability, CellTiter-Glo luminescence, 48 h; series mostly up to 46 µM; activity change, negative = cytotoxic: at the top concentration
# From the text: Drug repurposing or repositioning has been offered as a strategy for drug development in oncology programs. This approach has special potential for childhood cancers and other rare or orphan diseases, where the expected return on new drug development has been a disincentive to pharmaceuticals.
# In this project we exploit the poly-pharmacology of drugs to discover new indications via phenotypic screening of a panel of 19 well-characterized cell lines derived from solid tumors seen in children and adolescents. The goal is to identify approved drugs with previously unrecognized anticancer properties that has the potential to reveal new mechanisms and biological processes involved in carcinogenesis or drug resistance. We employed a titration-based paradigm (quantitative high-throughput screening or qHTS), where all compounds were tested at multiple concentrations for their effect on cell viability. Concentration-response curves (CRCs) were derived directly from the primary screen, and both potency and efficacy values were used to identify compounds with robust bioactivity profiles. We screened the NIH Chemical Genomics Center (NCGC) Pharmaceutical Collection (NPC) and Mechanism Interrogation Plate (MIPE) small molecule collections of approved and investigational compounds against these cell lines; and measured metabolically active cells after 48 hours of compound treatment as a proxy for cell viability.
# Assay Submitter: Nathalia J. Martinez, National Center for Advancing Translational Sciences, National Institutes of Health, Rockville, MD, USA; email: natalia.martinez@nih.gov
# [1] Shen, M et al. Quantitative high-throughput phenotypic screening of pediatric cancer cell lines identifies multiple opportunities for drug repurposing. Oncotarget 2017 Dec 19;9(4):4758-4772. PMID 29435139.
# The cells were obtained from University of North Carolina (UNC), Pediatric Preclinical Testing Program (PPT), and Coriell Institute (CI).
# qHTS cell viability assay:
# Cells were assayed in growth media at a density of 500-1,000 cells/well. Five microliters of cells were dispensed into 1,536-well, white, solid-bottom, TC-treated plates (Greiner Bio One) using a multidrop dispenser and incubated at 37 degrees C, 5% CO2, under a humidified atmosphere for 5 hours. Twenty-three nanoliters of compounds and controls (neutral control DMSO or positive control bortezomib at final concentration of 2.3 µM) were subsequently transferred by Kalypsys pintool. For primary screens, the MIPE collection was tested at 11-point dilutions (final concentrations range from 0.78 nM to 46 µM) and the NPC collection at 8-point dilutions (final concentrations range from 0.59 nM to 46 µM). Compounds tested in follow-up screens were assayed at 11-point dilutions. Cells were incubated for 48 hours, followed by addition of 3 uL of CellTiter-Glo (Promega). After a 15 min incubation at room temperature, samples were analyzed for luminescence intensity using a ViewLux High-throughput CCD imager equipped with clear filters.
# Potency is the fitted concentration of half-maximal effect.
SMILES,Potency,"activity change, negative = cytotoxic"
O=c1[nH]cc(F)c(=O)[nH]1,inactive,–
COC(=O)Nc1nc2ccc(C(=O)c3cccs3)cc2[nH]1,1 nM (active) and 119 nM (active),–
Cn1c(=O)c2[nH]cnc2n(C)c1=O,inactive,–
NC12CC3CC(CC(C3)C1)C2,–,22% (inactive)
CC#C[C@]1(O)CC[C@H]2[C@@H]3CCC4=CC(=O)CCC4=C3[C@@H](c3ccc(N(C)C)cc3)C[C@@]21C,1.05 µM (active),–
CN(CCOc1ccc(NS(C)(=O)=O)cc1)CCc1ccc(NS(C)(=O)=O)cc1,inactive,–
Cc1ccc(-c2cc(C(F)(F)F)nn2-c2ccc(S(N)(=O)=O)cc2)cc1,–,8.79% (inactive)
CCc1cccc2c3c([nH]c12)C(CC)(CC(=O)O)OCC3 (stereo not given),inactive,–
CN(C)c1nc(N(C)C)nc(N(C)C)n1,inactive,–
NC(=O)OCC(COC(N)=O)c1ccccc1,inactive,–
C[C@](N)(Cc1ccc(O)c(O)c1)C(=O)O,inactive,–
CC12CC3CC(C)(C1)CC(N)(C3)C2,–,6.21% (inactive)
Cc1cc(C(C)(C)C)cc(C)c1CC1=NCCN1,inactive,–
CC1COc2c(N3CCN(C)CC3)c(F)cc3c(=O)c(C(=O)O)cn1c23 (stereo not given),inactive,–
CN(C)CCCN1c2ccccc2CCc2ccc(Cl)cc21,23.7 µM (active),–
COc1ccc2[nH]cc(CCNC(C)=O)c2c1,inactive,–
NS(=O)(=O)c1cc2c(cc1Cl)NCNS2(=O)=O,inactive,–
Nc1c2c(nc3ccccc13)CCCC2,inactive,–
CCCNCC(O)COc1ccccc1C(=O)CCc1ccccc1 (stereo not given),–,-14.1% (inactive)
CN1C2CCC1CC(OC(=O)C(CO)c1ccccc1)C2 (stereo not given),–,-3.42% (inactive)

SMILES,Potency,"activity change, negative = cytotoxic"
COc1cc2c(c(OC)c1OC)-c1ccc(OC)c(=O)cc1[C@@H](NC(C)=O)CC2,42.2 nM (active) and 1 nM (active),–
CS(=O)(=O)Nc1ccc([N+](=O)[O-])cc1Oc1ccccc1,inactive,–
COc1ccccc1N1CCN(CC(O)COc2cccc3ccccc23)CC1 (stereo not given),inactive,–
CC[C@@]1(O)C(=O)OCc2c1cc1n(c2=O)Cc2cc3c(CN(C)C)c(O)ccc3nc2-1,94.4 nM (active) and 52.6 nM (active),–
N[C@@H](Cc1c[nH]c2ccc(O)cc12)C(=O)O,inactive,–
COc1nc(C)nc(Cl)c1NC1=NCCN1,inactive,–
CC(COc1ccccc1)N(CCCl)Cc1ccccc1 (stereo not given),–,0.251% (inactive)
Cn1ccc2cc3c(cc21)CCN3C(=O)Nc1cccnc1,inactive,–
CCOC(=O)c1ncn2c1CN(C)C(=O)c1cc(F)ccc1-2,inactive,–
Nc1ccn([C@H]2CC[C@@H](CO)O2)c(=O)n1,inactive,–
C[C@H]1c2cccc(O)c2C(O)=C2C(=O)[C@]3(O)C(O)=C(C(N)=O)C(=O)[C@@H](N(C)C)[C@@H]3[C@@H](O)[C@@H]21,inactive,–
COc1ccc(C2CNC(=O)C2)cc1OC1CCCC1 (stereo not given),inactive,–
Cc1cnc(C(=O)NCCc2ccc(S(=O)(=O)NC(=O)NC3CCCCC3)cc2)cn1,–,10.3% (inactive)
CCN1CCCC1CNC(=O)c1cc(S(=O)(=O)CC)c(N)cc1OC (stereo not given),inactive,–
Clc1ccc(C(c2ccccc2Cl)C(Cl)Cl)cc1 (stereo not given),–,-11.6% (inactive)
CCCCc1oc2ccccc2c1C(=O)c1cc(I)c(OCCN(CC)CC)c(I)c1,8.33 µM (active),–
Cc1ccc(C(=O)Nc2ccc(S(=O)(=O)O)c3cc(S(=O)(=O)O)cc(S(=O)(=O)O)c23)cc1NC(=O)c1cccc(NC(=O)Nc2cccc(C(=O)Nc3cc(C(=O)Nc4ccc(S(=O)(=O)O)c5cc(S(=O)(=O)O)cc(S(=O)(=O)O)c45)ccc3C)c2)c1,inactive,–
O=c1c(O)c(-c2ccc(O)c(O)c2)oc2cc(O)cc(O)c12,–,-3.58% (inactive)
OCCN(CCO)c1nc(N2CCCCC2)c2nc(N(CCO)CCO)nc(N3CCCCC3)c2n1,–,-10.2% (inactive)
CCC1(C)CC(=O)NC1=O (stereo not given),inactive,–
